This is an account of results in PubChem BioAssay.

SMILES strings stand for the structures.

The target of the assay is Dickkopf-related protein 1 (Homo sapiens) (UniProt O94907). As to the kind of experiment: small molecules binding DKK1 protein – biochemical, small-molecule microarray, 635 nm fluorescence scan, primary screen (AID 1106).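 Also: score merges emission near 667 nm with signal to noise over three replicate slides.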 As to conditions: higher = more signal.
Sequence of Dickkopf-related protein 1 (Homo sapiens) (O94907 whole entry, looked up): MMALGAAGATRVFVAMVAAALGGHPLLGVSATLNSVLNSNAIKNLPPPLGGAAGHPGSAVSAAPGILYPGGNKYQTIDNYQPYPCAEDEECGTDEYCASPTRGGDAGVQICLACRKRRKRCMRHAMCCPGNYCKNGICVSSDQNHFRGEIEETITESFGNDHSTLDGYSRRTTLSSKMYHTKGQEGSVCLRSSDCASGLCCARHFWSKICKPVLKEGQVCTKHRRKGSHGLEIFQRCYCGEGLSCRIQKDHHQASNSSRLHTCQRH
`O=C1C=C[C@@H](O)[C@@H]2[C@@H]3C(=O)N(C4CCCCC4)C(=O)[C@@H]3CC[C@@H]12` displayed a composite z-score of 0.844.
To `C[C@@H]1CC[C@H]2C(=O)OC(Cc3ccccc3)CN2[C@H]1c1ccc(Br)cc1` (stereo partly specified) belongs -0.0094; to `O=C1[C@H]2[C@H]3[C@H](O)[C@H](O)CC(=NO[C@@H]4O[C@H](CO)[C@@H](O)[C@H](O)[C@H]4O)[C@H]3CC[C@H]2C(=O)N1c1ccc(F)cc1F`, -0.494; to `COc1ccc(COC(=O)NN=C2C[C@@H](O)[C@@H](O)[C@@H]3[C@@H]4C(=O)N([C@@H](C)c5ccccc5)C(=O)[C@@H]4CC[C@H]23)cc1`, -0.769.
`CC(=O)OC[C@H]1O[C@H](CC=NO[C@H](C)c2cn([C@@H]3COC[C@H]3O)nn2)C=C[C@@H]1OC(C)=O`: the composite z-score amounted to 1.1.
For `COc1ccc(O[C@H]2C=C[C@@H](c3ccccc3)O[C@@H]2CO)cc1`, the composite z-score was found to be 0.485.
To `CCOC(=O)[C@H](Cc1ccccc1)NC(=O)CCC1CC(OC(=O)NCCc2ccc(F)cc2)CC2(CCCC(COC(=O)NCCOc3ccccc3)O2)O1` (stereo partly specified) belongs 1.05; to `O=C1C[C@@H](O)[C@@H](O)[C@@H]2[C@@H]3C(=O)N(C4CCCCC4)C(=O)[C@@H]3CC[C@@H]12`, 0.555.
In the case of `CC(CCN1CCCCc2nc(C)c(C)cc21)=NO[C@@H](C)c1cc(-c2c(C)cc(C)cc2C)no1`, the composite z-score was -0.0396.
Compound `CCOC(=O)[C@H](CC(C)C)NC(=O)CCC1CC(OC(=O)NCc2ccc3c(c2)OCO3)CC2(CCCC(COC(=O)NCCOc3ccccc3)O2)O1` (stereo partly specified) had a composite z-score of 0.826.
`C=CC[C@@H]1C=C[C@H](ON=C(C)CCN2CCCc3nc(C)c(C)cc32)[C@@H](CO)O1` gave a composite z-score of 1.32.
